Assay in all cases: DAPPL (digital affinity profiling via proximity ligation, sequencing); 10 mM Tris-HCl pH 7.5, 50 mM NaCl, 1 mM DTT, 4% glycerol, room temperature, 30 min; GST-TFs on glutathione beads, 16-mer random dsDNA library, 0.1% formaldehyde crosslink after washing; high values mean tight binding
What all share (settings): protein: recombinant; tags: N-terminal GST; dsDNA, one strand shown

The target of assay [1] is T1, FLI1 (Homo sapiens, UniProt Q01543 1-452).
T1 sequence: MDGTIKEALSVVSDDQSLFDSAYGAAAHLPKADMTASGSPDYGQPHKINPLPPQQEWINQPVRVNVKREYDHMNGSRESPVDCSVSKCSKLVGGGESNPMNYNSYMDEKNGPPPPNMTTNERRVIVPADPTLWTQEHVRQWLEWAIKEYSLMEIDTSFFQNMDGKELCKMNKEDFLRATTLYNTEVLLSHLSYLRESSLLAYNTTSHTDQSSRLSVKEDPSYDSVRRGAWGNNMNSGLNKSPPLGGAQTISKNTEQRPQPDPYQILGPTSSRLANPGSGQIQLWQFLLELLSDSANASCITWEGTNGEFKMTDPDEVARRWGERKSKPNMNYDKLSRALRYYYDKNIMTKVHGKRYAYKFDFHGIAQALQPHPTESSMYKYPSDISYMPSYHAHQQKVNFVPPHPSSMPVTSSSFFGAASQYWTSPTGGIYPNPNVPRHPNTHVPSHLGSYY
In a few lines:
(§1)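 A tag-only sample was pooled with DNA-barcoded human transcription factors that had been expressed in yeast as GST fusions and captured on glutathione beads. The pools were incubated for 30 min at room temperature with 200 nmole of a random double-stranded 16-mer DNA library in Tris/NaCl/DTT/glycerol buffer, then washed, crosslinked with 0.1% formaldehyde, proximity-ligated (BsaI/T4 ligase, 1 h, 37 °C), PCR-amplified and sequenced on an Illumina NextSeq500. Binding signal is each hexamer's read frequency for a factor divided by its frequency for the tag-only sample.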

Assay [2] has as its target T2, ERG (Homo sapiens, UniProt P11308 1-479).
T2 sequence: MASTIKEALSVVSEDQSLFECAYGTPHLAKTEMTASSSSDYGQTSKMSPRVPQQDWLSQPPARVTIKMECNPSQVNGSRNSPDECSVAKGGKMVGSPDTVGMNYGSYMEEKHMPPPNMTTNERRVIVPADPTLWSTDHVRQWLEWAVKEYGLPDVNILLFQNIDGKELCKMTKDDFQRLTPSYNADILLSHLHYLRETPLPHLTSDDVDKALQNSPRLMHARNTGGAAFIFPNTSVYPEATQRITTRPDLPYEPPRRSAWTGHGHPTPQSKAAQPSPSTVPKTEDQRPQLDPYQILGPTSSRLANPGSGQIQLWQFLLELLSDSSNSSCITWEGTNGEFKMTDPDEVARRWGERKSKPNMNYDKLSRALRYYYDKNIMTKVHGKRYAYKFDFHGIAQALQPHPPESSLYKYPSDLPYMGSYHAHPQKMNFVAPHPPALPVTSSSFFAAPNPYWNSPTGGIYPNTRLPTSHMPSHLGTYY
In a few lines:
as §1

Assay [3] deals with T3, EHF (Homo sapiens, UniProt Q9NZC4 1-300).
T3 sequence: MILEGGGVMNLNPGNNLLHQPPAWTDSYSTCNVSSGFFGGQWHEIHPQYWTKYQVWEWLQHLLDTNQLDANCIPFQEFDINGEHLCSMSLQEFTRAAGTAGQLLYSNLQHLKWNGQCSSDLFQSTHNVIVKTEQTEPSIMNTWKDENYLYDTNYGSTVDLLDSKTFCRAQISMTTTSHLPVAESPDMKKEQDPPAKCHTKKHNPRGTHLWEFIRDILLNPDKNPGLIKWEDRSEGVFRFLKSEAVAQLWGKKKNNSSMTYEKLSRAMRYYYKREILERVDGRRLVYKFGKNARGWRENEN
In a few lines:
as §1

For assay [4], the target named is SPIB (Homo sapiens, UniProt Q01892 1-262). In a few lines:
as §1

Assay [5] addresses T4, FEV (Homo sapiens, UniProt Q99581 1-238).
T4 sequence: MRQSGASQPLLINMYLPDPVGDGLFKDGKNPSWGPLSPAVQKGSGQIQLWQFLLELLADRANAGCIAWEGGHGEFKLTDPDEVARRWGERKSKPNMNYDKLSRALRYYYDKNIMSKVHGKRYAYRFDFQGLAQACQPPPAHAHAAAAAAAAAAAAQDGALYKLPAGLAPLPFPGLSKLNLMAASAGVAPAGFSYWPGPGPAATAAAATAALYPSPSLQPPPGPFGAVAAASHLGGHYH
In a few lines:
as §1

Assay [6] has as its target ETV5 (Homo sapiens, UniProt P41161 1-510). In a few lines: as §1
The target in assay [7] is T5, SPIC (Homo sapiens, UniProt Q8N5J4 1-248).
T5 sequence: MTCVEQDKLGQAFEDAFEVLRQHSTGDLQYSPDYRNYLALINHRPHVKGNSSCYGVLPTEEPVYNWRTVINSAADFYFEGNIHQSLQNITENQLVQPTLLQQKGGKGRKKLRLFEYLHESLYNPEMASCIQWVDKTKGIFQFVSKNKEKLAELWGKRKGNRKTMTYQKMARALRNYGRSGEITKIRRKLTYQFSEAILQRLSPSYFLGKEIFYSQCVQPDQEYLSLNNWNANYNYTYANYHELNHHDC
In a few lines: as §1

Assay [8] concerns the target ETV1 (Homo sapiens, UniProt P50549 1-477). In a few lines:
as §1

For assay [9], the target named is T6, ETV3L (Homo sapiens, UniProt Q6ZN32 1-361).
T6 sequence: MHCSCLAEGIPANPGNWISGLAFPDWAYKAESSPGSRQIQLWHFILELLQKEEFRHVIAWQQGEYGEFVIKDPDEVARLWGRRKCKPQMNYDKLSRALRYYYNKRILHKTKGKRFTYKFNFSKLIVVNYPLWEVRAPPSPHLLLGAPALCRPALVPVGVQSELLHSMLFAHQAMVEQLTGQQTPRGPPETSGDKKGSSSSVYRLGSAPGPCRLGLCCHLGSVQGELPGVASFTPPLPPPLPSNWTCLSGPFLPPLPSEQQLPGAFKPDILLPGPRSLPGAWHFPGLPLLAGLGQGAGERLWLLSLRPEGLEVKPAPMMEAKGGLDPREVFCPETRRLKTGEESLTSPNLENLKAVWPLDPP
In a few lines:
as §1

Assay [10] concerns the target T7, ETS2 (Homo sapiens, UniProt P15036 1-469).
T7 sequence: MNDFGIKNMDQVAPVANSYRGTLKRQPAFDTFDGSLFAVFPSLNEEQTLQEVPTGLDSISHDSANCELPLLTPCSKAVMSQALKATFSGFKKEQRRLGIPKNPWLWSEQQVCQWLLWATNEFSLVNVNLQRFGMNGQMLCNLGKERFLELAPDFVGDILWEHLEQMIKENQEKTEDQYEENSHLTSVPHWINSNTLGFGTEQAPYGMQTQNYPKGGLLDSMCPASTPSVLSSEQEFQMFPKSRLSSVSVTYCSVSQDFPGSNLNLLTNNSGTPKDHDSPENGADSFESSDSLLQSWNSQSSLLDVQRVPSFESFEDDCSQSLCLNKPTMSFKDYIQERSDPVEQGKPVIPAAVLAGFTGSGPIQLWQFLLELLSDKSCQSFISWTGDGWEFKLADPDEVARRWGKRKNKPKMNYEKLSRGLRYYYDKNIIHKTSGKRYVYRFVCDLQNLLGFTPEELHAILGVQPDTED
In a few lines:
as §1

Assay [11] has as its target T8, SPDEF (Homo sapiens, UniProt O95238 1-335).
T8 sequence: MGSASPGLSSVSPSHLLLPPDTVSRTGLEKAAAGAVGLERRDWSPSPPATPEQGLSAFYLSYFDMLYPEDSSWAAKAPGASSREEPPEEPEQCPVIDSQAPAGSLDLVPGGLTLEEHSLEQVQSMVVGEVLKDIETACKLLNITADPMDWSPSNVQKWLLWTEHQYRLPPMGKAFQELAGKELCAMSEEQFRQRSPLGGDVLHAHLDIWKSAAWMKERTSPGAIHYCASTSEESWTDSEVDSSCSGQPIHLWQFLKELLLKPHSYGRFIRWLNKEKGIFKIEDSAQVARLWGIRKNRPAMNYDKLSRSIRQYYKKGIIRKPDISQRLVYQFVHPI
In a few lines: as §1

Assay [12] concerns the target T9, ELF5 (Homo sapiens, UniProt Q9UKW6-2 1-255).
T9 sequence: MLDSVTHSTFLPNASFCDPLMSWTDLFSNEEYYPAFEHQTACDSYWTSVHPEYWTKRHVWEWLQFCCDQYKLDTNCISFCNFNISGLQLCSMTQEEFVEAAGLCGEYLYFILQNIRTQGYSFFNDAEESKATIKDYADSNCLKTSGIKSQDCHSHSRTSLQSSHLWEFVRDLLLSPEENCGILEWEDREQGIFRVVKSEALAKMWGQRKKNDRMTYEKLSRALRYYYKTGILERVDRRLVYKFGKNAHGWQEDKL
In a few lines: as §1

The target in assay [13] is T10, ETV3 (Homo sapiens, UniProt P41162-2 1-143).
T10 sequence: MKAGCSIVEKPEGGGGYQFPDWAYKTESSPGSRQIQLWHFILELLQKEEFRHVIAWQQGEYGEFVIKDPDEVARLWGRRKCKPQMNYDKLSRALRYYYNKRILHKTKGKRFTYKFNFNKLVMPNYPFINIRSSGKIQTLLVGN
In a few lines: as §1

The target in assay [14] is ETV6 (Homo sapiens, UniProt P41212 1-452). In a few lines: as §1
Assay [15] addresses T11, GABPA (Homo sapiens, UniProt Q06546 1-454).
T11 sequence: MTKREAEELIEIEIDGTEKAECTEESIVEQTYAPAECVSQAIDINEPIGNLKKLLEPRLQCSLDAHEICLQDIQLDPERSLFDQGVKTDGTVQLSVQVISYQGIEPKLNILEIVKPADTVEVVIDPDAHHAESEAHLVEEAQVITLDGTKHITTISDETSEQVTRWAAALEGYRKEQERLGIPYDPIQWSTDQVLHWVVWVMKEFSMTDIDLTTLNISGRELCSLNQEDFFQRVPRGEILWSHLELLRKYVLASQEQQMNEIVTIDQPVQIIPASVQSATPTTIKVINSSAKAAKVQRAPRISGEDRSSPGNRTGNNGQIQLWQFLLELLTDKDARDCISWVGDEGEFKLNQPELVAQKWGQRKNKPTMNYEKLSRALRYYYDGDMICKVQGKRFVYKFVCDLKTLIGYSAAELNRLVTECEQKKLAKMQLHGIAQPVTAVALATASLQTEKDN
In a few lines:
as §1

ETV1, sequence (P50549 whole entry): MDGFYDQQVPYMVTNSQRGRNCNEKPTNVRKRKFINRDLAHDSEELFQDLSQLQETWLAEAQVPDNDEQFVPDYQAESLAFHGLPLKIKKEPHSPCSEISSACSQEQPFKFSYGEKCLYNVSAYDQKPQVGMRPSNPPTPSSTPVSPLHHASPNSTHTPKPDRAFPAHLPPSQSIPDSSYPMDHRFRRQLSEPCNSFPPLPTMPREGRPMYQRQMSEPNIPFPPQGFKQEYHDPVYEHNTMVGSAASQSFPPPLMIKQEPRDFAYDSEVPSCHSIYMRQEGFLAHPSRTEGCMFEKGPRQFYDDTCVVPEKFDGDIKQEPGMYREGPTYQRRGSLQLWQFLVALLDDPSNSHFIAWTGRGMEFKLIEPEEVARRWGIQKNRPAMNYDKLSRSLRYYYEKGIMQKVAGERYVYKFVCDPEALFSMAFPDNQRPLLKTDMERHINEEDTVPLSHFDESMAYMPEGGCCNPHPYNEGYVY
ETV5, sequence (P41161 whole entry): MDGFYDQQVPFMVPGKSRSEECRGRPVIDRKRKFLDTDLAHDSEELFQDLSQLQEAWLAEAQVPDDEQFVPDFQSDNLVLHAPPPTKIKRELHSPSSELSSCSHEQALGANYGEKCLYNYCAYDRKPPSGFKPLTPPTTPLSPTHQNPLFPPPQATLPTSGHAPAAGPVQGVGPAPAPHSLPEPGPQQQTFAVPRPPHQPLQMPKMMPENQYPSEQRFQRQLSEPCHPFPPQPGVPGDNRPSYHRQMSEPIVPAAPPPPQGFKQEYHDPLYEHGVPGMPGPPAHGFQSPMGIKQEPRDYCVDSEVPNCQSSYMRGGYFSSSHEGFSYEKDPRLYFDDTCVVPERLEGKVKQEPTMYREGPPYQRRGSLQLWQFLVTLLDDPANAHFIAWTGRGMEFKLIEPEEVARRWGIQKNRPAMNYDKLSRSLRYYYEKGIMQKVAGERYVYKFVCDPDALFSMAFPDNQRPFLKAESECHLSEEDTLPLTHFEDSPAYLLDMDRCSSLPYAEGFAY
SPIB, sequence (Q01892 whole entry): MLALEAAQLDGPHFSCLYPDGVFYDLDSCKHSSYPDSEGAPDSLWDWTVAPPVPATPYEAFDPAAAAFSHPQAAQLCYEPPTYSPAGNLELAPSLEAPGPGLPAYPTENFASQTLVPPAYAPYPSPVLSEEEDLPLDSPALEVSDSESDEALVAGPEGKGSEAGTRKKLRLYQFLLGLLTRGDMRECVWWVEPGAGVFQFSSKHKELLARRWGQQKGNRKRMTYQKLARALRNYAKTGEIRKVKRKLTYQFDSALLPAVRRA
ETV6, sequence (P41212 whole entry): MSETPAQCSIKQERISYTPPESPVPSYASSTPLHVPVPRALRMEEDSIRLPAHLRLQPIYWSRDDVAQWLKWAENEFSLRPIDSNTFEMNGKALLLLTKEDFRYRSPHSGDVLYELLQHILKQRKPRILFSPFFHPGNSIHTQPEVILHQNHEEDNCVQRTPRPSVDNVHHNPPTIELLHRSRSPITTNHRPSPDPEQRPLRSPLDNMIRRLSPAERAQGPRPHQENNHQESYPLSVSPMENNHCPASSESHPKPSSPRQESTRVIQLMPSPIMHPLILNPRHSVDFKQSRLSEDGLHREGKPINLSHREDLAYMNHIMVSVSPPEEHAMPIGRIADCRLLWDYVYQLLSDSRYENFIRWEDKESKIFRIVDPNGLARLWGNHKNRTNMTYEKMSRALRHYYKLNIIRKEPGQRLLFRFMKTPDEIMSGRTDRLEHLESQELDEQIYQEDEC

For the sequence CCCGGT, the binding signal in assay [1] is 1.01 fold enrichment (6-mer frequency, TF over GST control); in [2], 1.09 fold enrichment (6-mer frequency, TF over GST control); in [3], 1.14 fold enrichment (6-mer frequency, TF over GST control); in assay [4], 1.01 fold enrichment (6-mer frequency, TF over GST control); in assay [5] it was 1.04 fold enrichment (6-mer frequency, TF over GST control); in assay [6], 1.09 fold enrichment (6-mer frequency, TF over GST control). Further, the binding signal in assay [7] is 1.07 fold enrichment (6-mer frequency, TF over GST control); in assay [8] it was 1.07 fold enrichment (6-mer frequency, TF over GST control); in assay [9], 1.01 fold enrichment (6-mer frequency, TF over GST control); in [10], 1.04 fold enrichment (6-mer frequency, TF over GST control); in [11] it was 1.11 fold enrichment (6-mer frequency, TF over GST control); in assay [12] it was 1.05 fold enrichment (6-mer frequency, TF over GST control). Besides, the binding signal was 1.09 fold enrichment (6-mer frequency, TF over GST control) in assay [13] and 1 fold enrichment (6-mer frequency, TF over GST control) in assay [14].

As to GTCCGC, the binding signal in [1] is 1.1 fold enrichment (6-mer frequency, TF over GST control); in assay [15], 1 fold enrichment (6-mer frequency, TF over GST control); in assay [2], 1.04 fold enrichment (6-mer frequency, TF over GST control); in assay [3] it was 1.05 fold enrichment (6-mer frequency, TF over GST control); in [4], 1.03 fold enrichment (6-mer frequency, TF over GST control); in [5], 1.04 fold enrichment (6-mer frequency, TF over GST control). Also, the binding signal in [6] is 1.07 fold enrichment (6-mer frequency, TF over GST control); in assay [7], 1.21 fold enrichment (6-mer frequency, TF over GST control); in [8], 1.08 fold enrichment (6-mer frequency, TF over GST control); in [9], 1.02 fold enrichment (6-mer frequency, TF over GST control); in [11], 1.07 fold enrichment (6-mer frequency, TF over GST control); in assay [12], 1.07 fold enrichment (6-mer frequency, TF over GST control). The binding signal was 1.03 fold enrichment (6-mer frequency, TF over GST control) in assay [13] and 1.03 fold enrichment (6-mer frequency, TF over GST control) in [14].

Source of the values: publication PMC7862700, “An all-to-all approach to the identification of sequence-specific readers for epigenetic DNA modifications on cytosine”.
